# According to the supplement of paper PMC8728848:
# About 410 targets per protein were measured; listed, in parts, are those with the strongest signals and a random draw of the rest.
# Experiments:
# Test in all cases: glycan array binding signal (z-score within array); higher = stronger binding
# Conditions in all cases: glycan notation: IUPAC condensed, linker removed
# [1] = molecular target: Fuc(a1-2)Gal(b1-3)GalNAc(a1-3)[Fuc(a1-2)]Gal(b1-4)Glc
# Outline: (§1)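 From the Consortium for Functional Glycomics database, 3228 arrays were curated, keeping only those whose protein sequence was available. Binding is given as a within-array Z-score averaged across arrays sharing a protein sequence and across linkers. Negative Z-scores can be read as non-binding.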
# Fuc(a1-2)Gal(b1-3)GlcNAc = molecular target: Fuc(a1-2)Gal(b1-3)GlcNAc
# Outline: as §1
# [2] = molecular target: Fuc(a1-2)Gal(b1-3)GlcNAc(b1-3)GalNAc
# Outline: as §1
# [3] = molecular target: Fuc(a1-2)Gal(b1-4)GlcNAc(b1-3)Gal(b1-4)GlcNAc
# Outline: as §1
# [4] = molecular target: Fuc(a1-2)Gal(b1-4)[Fuc(a1-3)]GlcNAc(b1-2)[Fuc(a1-2)Gal(b1-4)[Fuc(a1-3)]GlcNAc(b1-4)]Man(a1-3)[Fuc(a1-2)Gal(b1-4)[Fuc(a1-3)]GlcNAc(b1-2)Man(a1-6)]Man(b1-4)GlcNAc(b1-4)GlcNAc
# Outline: as §1
# [5] = molecular target: Fuc(a1-2)[Gal(a1-3)]Gal(b1-4)GlcNAc(b1-2)Man(a1-3)[Fuc(a1-2)[Gal(a1-3)]Gal(b1-4)GlcNAc(b1-2)Man(a1-6)]Man(b1-4)GlcNAc(b1-4)GlcNAc
# Outline: as §1
# [6] = molecular target: Fuc(a1-2)[GalNAc(a1-3)]Gal(b1-4)[Fuc(a1-3)]GlcNAc(b1-3)GalNAc
# Outline: as §1
# [7] = molecular target: Fuc(a1-3)[Gal3S(b1-4)]GlcNAc
# Outline: as §1
# [8] = molecular target: Gal(a1-3)Gal(b1-3)GlcNAc(b1-2)Man
# Outline: as §1
# Gal(a1-3)Gal(b1-4)GlcNAc = molecular target: Gal(a1-3)Gal(b1-4)GlcNAc
# Outline: as §1
# [9] = molecular target: Gal(a1-3)Gal(b1-4)GlcNAc(b1-2)Man(a1-3)[Gal(a1-3)Gal(b1-4)GlcNAc(b1-2)Man(a1-6)]Man(b1-4)GlcNAc(b1-4)GlcNAc
# Outline: as §1
# Gal(b1-3)GlcNAc = molecular target: Gal(b1-3)GlcNAc
# Outline: as §1
# [10] = molecular target: Gal(b1-3)GlcNAc(b1-3)Gal(b1-3)GlcNAc
# Outline: as §1
# [11] = molecular target: Gal(b1-3)GlcNAc(b1-3)Gal(b1-4)GlcNAc(b1-2)Man(a1-3)[Gal(b1-3)GlcNAc(b1-3)Gal(b1-4)GlcNAc(b1-2)Man(a1-6)]Man(b1-4)GlcNAc(b1-4)GlcNAc
# Outline: as §1
# [12] = molecular target: Gal(b1-3)GlcNAc(b1-3)Gal(b1-4)GlcNAc(b1-2)[Gal(b1-3)GlcNAc(b1-3)Gal(b1-4)GlcNAc(b1-6)]Man(a1-6)[Gal(b1-3)GlcNAc(b1-3)Gal(b1-4)GlcNAc(b1-2)Man(a1-3)]Man(b1-4)GlcNAc(b1-4)[Fuc(a1-6)]GlcNAc
# Outline: as §1
# [13] = molecular target: Gal(b1-3)GlcNAc(b1-3)Gal(b1-4)GlcNAc(b1-3)Gal(b1-4)GlcNAc(b1-2)[Gal(b1-3)GlcNAc(b1-3)Gal(b1-4)GlcNAc(b1-3)Gal(b1-4)GlcNAc(b1-6)]Man(a1-6)[Gal(b1-3)GlcNAc(b1-3)Gal(b1-4)GlcNAc(b1-3)Gal(b1-4)GlcNAc(b1-2)Man(a1-3)]Man(b1-4)GlcNAc(b1-4)[Fuc(a1-6)]GlcNAc
# Outline: as §1
# [14] = molecular target: Gal(b1-3)[Fuc(a1-4)]GlcNAc(b1-2)Man(a1-3)[Gal(b1-3)[Fuc(a1-4)]GlcNAc(b1-2)Man(a1-6)]Man(b1-4)GlcNAc(b1-4)[Fuc(a1-6)]GlcNAc
# Outline: as §1
# Gal(b1-4)Glc = molecular target: Gal(b1-4)Glc
# Outline: as §1
# [15] = molecular target: Gal(b1-4)GlcNAc(b1-2)Man(a1-3)[Gal(b1-4)GlcNAc(b1-2)Man(a1-6)]Man(b1-4)GlcNAc(b1-4)GlcNAc
# Outline: as §1
# [16] = molecular target: Gal(b1-4)GlcNAc(b1-3)Gal(b1-3)GalNAc
# Outline: as §1
# [17] = molecular target: Gal(b1-4)GlcNAc(b1-3)Gal(b1-4)GlcNAc(b1-2)[Gal(b1-4)GlcNAc(b1-3)Gal(b1-4)GlcNAc(b1-6)]Man(a1-6)[Gal(b1-4)GlcNAc(b1-3)Gal(b1-4)GlcNAc(b1-2)Man(a1-3)]Man(b1-4)GlcNAc(b1-4)[Fuc(a1-6)]GlcNAc
# Outline: as §1
# Gal3S(b1-3)GalNAc = molecular target: Gal3S(b1-3)GalNAc
# Outline: as §1
# [18] = molecular target: GalNAc(a1-3)GalNAc(b1-3)Gal(a1-4)Gal(b1-4)GlcNAc
# Outline: as §1
# Glc(b1-6)Glc = molecular target: Glc(b1-6)Glc
# Outline: as §1
# [19] = molecular target: GlcNAc(b1-2)[GlcNAc(b1-4)]Man(a1-3)[GlcNAc(b1-4)][GlcNAc(b1-2)Man(a1-6)]Man(b1-4)GlcNAc(b1-4)GlcNAc
# Outline: as §1
# [20] = molecular target: GlcNAc(b1-2)[GlcNAc(b1-4)]Man(a1-3)[GlcNAc(b1-4)][GlcNAc(b1-2)[GlcNAc(b1-6)]Man(a1-6)]Man(b1-4)GlcNAc(b1-4)[Fuc(a1-6)]GlcNAc
# Outline: as §1
# [21] = molecular target: GlcNAc(b1-3)Gal(b1-4)GlcNAc(b1-2)[GlcNAc(b1-3)Gal(b1-4)GlcNAc(b1-6)]Man(a1-6)[GlcNAc(b1-3)Gal(b1-4)GlcNAc(b1-2)Man(a1-3)]Man(b1-4)GlcNAc(b1-4)GlcNAc
# Outline: as §1
# [22] = molecular target: GlcNAc(b1-3)Gal(b1-4)GlcNAc(b1-3)GalNAc
# Outline: as §1
# [23] = molecular target: GlcNAc(b1-4)Gal(b1-4)GlcNAc
# Outline: as §1
# [24] = molecular target: GlcNAc(b1-4)GlcNAc(b1-4)GlcNAc(b1-4)GlcNAc(b1-4)GlcNAc
# Outline: as §1
# [25] = molecular target: GlcNAc(b1-4)GlcNAc(b1-4)GlcNAc(b1-4)GlcNAc(b1-4)GlcNAc(b1-4)GlcNAc
# Outline: as §1
# Kdn(a2-3)Gal(b1-3)GalNAc = molecular target: Kdn(a2-3)Gal(b1-3)GalNAc
# Outline: as §1
# [26] = molecular target: Man(a1-2)Man(a1-3)[Man(a1-2)Man(a1-6)]Man(a1-6)[Man(a1-2)Man(a1-2)Man(a1-3)]Man(b1-4)GlcNAc(b1-4)GlcNAc
# Outline: as §1
# MurNAc(b1-4)GlcNAc = molecular target: MurNAc(b1-4)GlcNAc
# Outline: as §1
# Neu5Ac(a2-3)Gal(b1-4)Glc = molecular target: Neu5Ac(a2-3)Gal(b1-4)Glc
# Outline: as §1
# [27] = molecular target: Neu5Ac(a2-3)Gal(b1-4)GlcNAc(b1-2)Man
# Outline: as §1
# [28] = molecular target: Neu5Ac(a2-3)Gal(b1-4)GlcNAc(b1-2)Man(a1-3)[Neu5Ac(a2-3)Gal(b1-4)GlcNAc(b1-2)Man(a1-6)]Man(b1-4)GlcNAc(b1-4)[Fuc(a1-6)]GlcNAc
# Outline: as §1
# [29] = molecular target: Neu5Ac(a2-3)Gal(b1-4)GlcNAc(b1-3)Gal
# Outline: as §1
# [30] = molecular target: Neu5Ac(a2-3)Gal(b1-4)GlcNAc(b1-3)Gal(b1-4)GlcNAc(b1-3)Gal(b1-4)GlcNAc(b1-2)Man(a1-3)[Neu5Ac(a2-3)Gal(b1-4)GlcNAc(b1-3)Gal(b1-4)GlcNAc(b1-3)Gal(b1-4)GlcNAc(b1-2)Man(a1-6)]GalNAc
# Outline: as §1
# [31] = molecular target: Neu5Ac(a2-3)Gal(b1-4)GlcNAc(b1-3)Gal(b1-4)[Fuc(a1-3)]GlcNAc
# Outline: as §1
# [32] = molecular target: Neu5Ac(a2-3)Gal(b1-4)[Fuc(a1-3)]GlcNAc(b1-3)Gal(b1-4)GlcNAc
# Outline: as §1
# Neu5Ac(a2-3)GalNAc = molecular target: Neu5Ac(a2-3)GalNAc
# Outline: as §1
# [33] = molecular target: Neu5Ac(a2-6)Gal(b1-4)GlcNAc(b1-2)Man(a1-3)[GlcNAc(b1-4)][Neu5Ac(a2-6)Gal(b1-4)GlcNAc(b1-2)Man(a1-6)]Man(b1-4)GlcNAc(b1-4)GlcNAc
# Outline: as §1
# [34] = molecular target: Neu5Ac(a2-6)Gal(b1-4)GlcNAc(b1-2)Man(a1-3)[Man(a1-6)]Man(b1-4)GlcNAc(b1-4)GlcNAc
# Outline: as §1
# [35] = molecular target: Neu5Ac(a2-6)GlcNAc(b1-4)GlcNAc
# Outline: as §1
# [36] = molecular target: Neu5Ac(a2-8)Neu5Ac(a2-3)[Gal(b1-3)GalNAc(b1-4)]Gal(b1-4)Glc
# Outline: as §1
# [37] = molecular target: Neu5Ac(a2-8)Neu5Ac(a2-8)Neu5Ac(a2-8)Neu5Ac(a2-3)[GalNAc(b1-4)]Gal(b1-4)Glc
# Outline: as §1
# [38] = molecular target: Neu5Ac(b2-6)Gal(b1-4)GlcNAc
# Outline: as §1
# [39] = molecular target: Neu5Gc(a2-6)Gal(b1-4)GlcNAc
# Outline: as §1
# [40] = molecular target: Neu5Gc(a2-8)Neu5Gc(a2-3)Gal(b1-4)GlcNAc
# Outline: as §1
# [41] = molecular target: Neu5Gc(a2-8)Neu5Gc(a2-3)Gal(b1-4)GlcNAc(b1-3)Gal(b1-4)GlcNAc
# Outline: as §1
binder,measurement,setting,value
Vd2LysM (Verticillium dahliae) (protein) YRRTCSHTGKGEGWYIIRRGDNFNAVAADFCTSTNVLTEWNHISTITDNMVNTKIKVPCRWNAGKQRDCLKDQKSSNGWYHIVSGDELKDIAYDFCTTSGSLAGMNGISNPDYIKANTDIVVPCSWN,glycan array binding signal (z-score),[1],2.91
same,glycan array binding signal (z-score),Fuc(a1-2)Gal(b1-3)GlcNAc,0.299
same,glycan array binding signal (z-score),[2],-0.965
same,glycan array binding signal (z-score),[3],0.247
same,glycan array binding signal (z-score),[4],0.533
same,glycan array binding signal (z-score),[5],-0.126
same,glycan array binding signal (z-score),[6],-0.592
same,glycan array binding signal (z-score),[7],0.699
same,glycan array binding signal (z-score),[8],0.43
same,glycan array binding signal (z-score),Gal(a1-3)Gal(b1-4)GlcNAc,-0.365
same,glycan array binding signal (z-score),[9],-1.06
same,glycan array binding signal (z-score),Gal(b1-3)GlcNAc,-0.257
same,glycan array binding signal (z-score),[10],0.452
same,glycan array binding signal (z-score),[11],0.151
same,glycan array binding signal (z-score),[12],6.69
same,glycan array binding signal (z-score),[13],2.23
same,glycan array binding signal (z-score),[14],-0.543
same,glycan array binding signal (z-score),Gal(b1-4)Glc,0.73
same,glycan array binding signal (z-score),[15],-0.349
same,glycan array binding signal (z-score),[16],0.984
same,glycan array binding signal (z-score),[17],2.2
same,glycan array binding signal (z-score),Gal3S(b1-3)GalNAc,-0.656
same,glycan array binding signal (z-score),[18],-0.212
same,glycan array binding signal (z-score),Glc(b1-6)Glc,-1.15
same,glycan array binding signal (z-score),[19],2.82
same,glycan array binding signal (z-score),[20],3.56
same,glycan array binding signal (z-score),[21],0.741
same,glycan array binding signal (z-score),[22],-1.11
same,glycan array binding signal (z-score),[23],-1.44
same,glycan array binding signal (z-score),[24],8.56
same,glycan array binding signal (z-score),[25],4.42
same,glycan array binding signal (z-score),Kdn(a2-3)Gal(b1-3)GalNAc,1.25
same,glycan array binding signal (z-score),[26],2.21
same,glycan array binding signal (z-score),MurNAc(b1-4)GlcNAc,-0.26
same,glycan array binding signal (z-score),Neu5Ac(a2-3)Gal(b1-4)Glc,0.49
same,glycan array binding signal (z-score),[27],-0.481
same,glycan array binding signal (z-score),[28],1.14
same,glycan array binding signal (z-score),[29],-0.599
same,glycan array binding signal (z-score),[30],2.35
same,glycan array binding signal (z-score),[31],-0.732
same,glycan array binding signal (z-score),[32],-0.125
same,glycan array binding signal (z-score),Neu5Ac(a2-3)GalNAc,0.096
same,glycan array binding signal (z-score),[33],-0.761
same,glycan array binding signal (z-score),[34],-0.322
same,glycan array binding signal (z-score),[35],0.619
same,glycan array binding signal (z-score),[36],0.198
same,glycan array binding signal (z-score),[37],1.71
same,glycan array binding signal (z-score),[38],0.512
same,glycan array binding signal (z-score),[39],0.437
same,glycan array binding signal (z-score),[40],2.17
same,glycan array binding signal (z-score),[41],0.317
